{"source": "ChEMBL document CHEMBL3988442", "about": "“University of Dundee, Small-Polar-MMV Screening Library” (2021)", "note": "The whole screen tested about 53,000 compounds, of which about 900 (1.7%) showed an effect of 50% or more. This is one part of a sample in which strong results are shown more often than they occur."}
{"system": "Mycobacterium tuberculosis", "assay": "Cornell - Phenotypic assay to identify agents that inhibit growth of Mycobacterium tuberculosis", "assay_type": "functional", "set-up": "scale not given: direction of the effect not stated beside the values", "settings": "10 mM as filed; unlikely as a test dose", "units": {"Percent Effect": "%"}}
{"smiles": "CCOc1ccccc1N1CCN(C(=O)NCc2cc[nH]n2)CC1", "Percent Effect": -20.55}
{"smiles": "COCCNC1(c2ccc(Cl)cc2)CCOCC1", "Percent Effect": -43.32}
{"smiles": "COCCNC(=O)c1cc2c(c3ccccc3n2C)n1C(=O)N(C)C", "Percent Effect": 18.89}
{"smiles": "CC(C)c1nc(C2CCCN2CCc2ccccn2)no1", "note": "(centres undefined)", "Percent Effect": -3.374}
{"smiles": "Cc1ccccc1OCCCNC(=O)C1(C)CC(=O)N2C=CC=CC2=N1", "note": "(centres undefined)", "Percent Effect": 54.27}
{"smiles": "O=C(Nc1ccc2c(c1)OCO2)N1CCN(CCn2ccnc2)CC1", "Percent Effect": -27.6}
{"smiles": "CC1(c2ccccc2)CCCN(Cc2cncn2C2CC2)C1", "note": "(centres undefined)", "Percent Effect": -6.001}
{"smiles": "CCNC(c1ccc(CC)cc1)c1cccnc1", "note": "(centres undefined)", "Percent Effect": -41.16}
{"smiles": "CC(C)(C)CNC(=O)c1ccc(C(=O)O)nc1", "Percent Effect": 11.56}
{"smiles": "CCOC(=O)Cn1nnnc1-c1ccccc1", "Percent Effect": 99.52}
{"smiles": "CC(C)CC(=O)Nc1ccccc1Oc1ccsc1C(=O)O", "Percent Effect": 8.037}
{"smiles": "COc1cccc(NC(=O)CN2CCN(S(C)(=O)=O)CC2)c1", "Percent Effect": 13.93}
{"smiles": "O=C1CCNc2cc3c(cc2CN1CC1CC1)OCO3", "Percent Effect": -9.17}
{"smiles": "CCn1cc(NC(=O)CN2C(=O)CC(C)(C)c3ccccc32)cn1", "Percent Effect": 23.89}
{"smiles": "Cc1ccc(-n2cc(S(=O)(=O)Nc3cccc(C(=O)O)c3C)cn2)cc1", "Percent Effect": 9.419}
{"smiles": "Cc1cc(N2CCC(Cc3ccncc3)C2)ncn1", "note": "(centres undefined)", "Percent Effect": -20.77}
{"smiles": "Cc1nc(C)n(CC2CCCCN2Cc2cn3ccccc3n2)n1", "note": "(centres undefined)", "Percent Effect": -36.82}
{"smiles": "CS(=O)(=O)N1CCO[C@@H]2CN(C(=O)C3CC(F)(F)C3)C[C@@H]2C1", "Percent Effect": -22.45}
{"smiles": "O=C(c1cc(C2CC2)[nH]n1)N1CCN(Cc2ccccc2)CC1", "Percent Effect": 7.865}
{"smiles": "Cc1cccc(=O)n1CCC(=O)N1CC[C@@](O)(C2CCC2)[C@H](C)C1", "Percent Effect": 13.12}
{"smiles": "c1cc(CN2CCCCC2c2ccc(Nc3cnccn3)nc2)ccn1", "note": "(centres undefined)", "Percent Effect": 73.82}
{"smiles": "COc1c(CNCc2nnc3n2CCCCC3)c(C(C)C)nn1C.Cl", "Percent Effect": -4.214}
{"smiles": "CC1(C)CC(N2Cc3nc(N)ncc3C2=O)CC(C)(C)N1", "Percent Effect": 5.443}
{"smiles": "CN1C(=O)CCc2cc(NS(=O)(=O)Cc3cccc(F)c3)ccc21", "Percent Effect": 1.464}
{"smiles": "c1cnc2[nH]c(C3CCCC3)c(CN3CCCCC3)c2c1", "Percent Effect": 34.75}
{"smiles": "CCc1cn[nH]c1C1CCN(c2cc(C)c3cc(OC)ccc3n2)CC1", "Percent Effect": 4.644}
{"smiles": "Cc1noc(C)c1CN1C[C@@H](C(=O)O)[C@H](c2ccccc2)C1", "Percent Effect": 23.54}
{"smiles": "Cc1cc(CN2CC[C@H]3C[C@@H](c4nc(C5CC5)cs4)O[C@@H]3C2)no1", "Percent Effect": 0.1287}
{"smiles": "Cc1nc2c(Nc3ccc(C#N)cc3)nc(N)nc2n1C", "Percent Effect": 2.918}
{"smiles": "Cc1nnc(NCc2ccc(N3CCC(CO)CC3)cc2)c(C#N)c1C", "Percent Effect": -12.64}
{"smiles": "COc1ccc(N(c2ccc(C)cc2)c2ccc(C(=O)O)s2)cc1", "Percent Effect": 2.836}
{"smiles": "Cn1ccnc1CN1CCCC(Cc2ccnc3ccncc23)CC1.O=CO", "note": "(centres undefined)", "Percent Effect": 25.28}
{"smiles": "O=C(NCCOc1ccccc1)NCC(O)c1cccs1", "note": "(centres undefined)", "Percent Effect": 1.907}
{"smiles": "O=C(NCCC(=O)N1CCCC1)c1ccc(SCc2cccnc2)cc1", "Percent Effect": 35.93}
{"smiles": "Cl.Fc1cccc(F)c1Cn1c(C2CCCNC2)cc2cccnc21", "note": "(centres undefined)", "Percent Effect": 30.15}
{"smiles": "COCCn1ccc2c(NC(=O)c3n[nH]c4c3CCCC4)cccc21", "Percent Effect": 70.2}
{"smiles": "CCOc1ccccc1-c1cc(N)[nH]n1.Cl", "Percent Effect": 108.1}
{"smiles": "Cc1cccc(C(=O)N2C[C@H](NS(C)(=O)=O)[C@@H]3OCCC[C@@H]32)n1", "Percent Effect": 2.201}
{"smiles": "CCCn1ncc(-c2ccnc(NC3CCCc4ccccc43)n2)c1C", "note": "(centres undefined)", "Percent Effect": 50.48}
{"smiles": "CCn1cc2c(n1)CN(Cc1ccc(C)o1)CC2COCC1CC1.O=C(O)C(F)(F)F", "note": "(centres undefined)", "Percent Effect": 32.3}
{"smiles": "CC(=O)N1CCC(CCc2ccnc(NC(=O)c3ccccn3)c2)CC1", "Percent Effect": -18.95}
{"smiles": "O=C(O)CN1CCOCC(Cc2ccc(Cl)cc2)C1", "note": "(centres undefined)", "Percent Effect": -49.54}
{"smiles": "NC(=O)CN1CCCC(c2cncc(Nc3ncccn3)n2)C1", "note": "(centres undefined)", "Percent Effect": 28.6}
{"smiles": "COCC(=O)N1CCCCC1c1ccncn1", "note": "(centres undefined)", "Percent Effect": -40.59}
{"smiles": "CN(CC(=O)NC(Cc1ccsc1)c1cccnc1)Cc1ccccn1.Cl", "note": "(centres undefined)", "Percent Effect": -48.97}
{"smiles": "Cc1cccc(OC2CCN(C(=O)Cn3ccc4ccccc43)CC2)n1", "Percent Effect": 59.2}
{"smiles": "CCc1cc(NC2CCOCC2)n2nc(C)c(C)c2n1", "Percent Effect": 14.02}
{"smiles": "CCc1nc2ccccc2c(=O)n1CC1(O)CCN(C(=O)COC)CC1.Cl", "Percent Effect": 10.94}
{"smiles": "O=C(C1CC1)N1CCCC(C2=Nc3ccccc3S(=O)(=O)N2)C1", "note": "(centres undefined)", "Percent Effect": 29.99}
{"smiles": "CCC(=O)N1CCCCC1c1nc(CN(C)C(C)=O)cc(N(C)C)n1", "note": "(centres undefined)", "Percent Effect": 49.36}
{"smiles": "O=C1COC2(CCN(Cc3ccco3)CC2)CN1Cc1cccnc1", "Percent Effect": 24.6}
{"smiles": "CN1CCCN(c2nc(C3CCCC3)nc3c2cnn3C)CC1", "Percent Effect": 65.73}
{"smiles": "Cc1cccnc1NCCNC(=O)c1cnc(-c2cccs2)nc1O", "Percent Effect": 19.3}
{"smiles": "Cn1cc(S(=O)(=O)Nc2c(F)cccc2N2CCCC2)cn1", "Percent Effect": -1.726}
{"smiles": "CN(C(=O)Cn1nnnc1C(C)(C)C)c1ccccc1", "Percent Effect": -5.466}
{"smiles": "CC(C)c1noc(CCCC(=O)Nc2cccc(F)c2)n1", "Percent Effect": -20.44}
{"smiles": "O=C(Nc1ccccn1)c1csc(NC2CCCC2)n1", "Percent Effect": 105.8}
{"smiles": "N[C@@H]1CCC[C@@H](Oc2ccc(F)cc2Oc2ccccc2)[C@@H]1O", "Percent Effect": -14.7}
{"smiles": "O=C(NCC(=O)N1CCc2ccccc2C1)c1ccoc1", "Percent Effect": -20.14}
{"smiles": "CN(C)CCN1C(=O)CCC12CCN(C(=O)c1cccnc1)CC2.O=C(O)C(F)(F)F.O=C(O)C(F)(F)F", "Percent Effect": 1.557}
{"smiles": "CCn1c(N)nc2cc(C(=O)N(C)Cc3cc(C(C)(C)C)n[nH]3)cnc21", "Percent Effect": 12.68}
{"smiles": "CN(Cc1cccnc1)[C@@H]1CN(Cc2ccccn2)[C@@H]2CCCO[C@H]12", "Percent Effect": 51.65}
{"smiles": "c1ccc(-c2cccc(N3CCC(NCCc4cscn4)CC3)c2)cc1", "Percent Effect": 93.63}
{"smiles": "CC(C)(O)CN1CCN(C(=O)c2cc3ccccc3c(=O)[nH]2)CC1", "Percent Effect": 11.41}
